ADAM17 inh – ADAM17 inhibitors, primary screen, biochemical, QFRET. Disintegrin and metalloproteinase domain-containing protein 17 (Homo sapiens), P78536. recombinant ADAM17, EDANS/DABCYL FRET peptide cleavage. inhibition, % at 6.95 µM. 0.83% of 370,000 active. AID 720648, 2013;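 active = inhibition above the mean of compounds lying between control limits plus 3 SD, set per campaign, cut at about 8.5% in these data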;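 also: 0% = DMSO-only wells as the low control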
NPR1 activator – GC-A stimulated cGMP production enhancers – HEK293 GC-A cells, cGMP TR-FRET, EC30 ANP, primary screen; Atrial natriuretic peptide receptor 1 (Homo sapiens), P16066; 0.14% of 370,000 active; AID 1671463, 2021; activation, % at 10 µM; 0% at EC30 ANP, 100% saturating ANP; in the data active = activation above about 40%
Target sequence (P16066 whole entry, looked up): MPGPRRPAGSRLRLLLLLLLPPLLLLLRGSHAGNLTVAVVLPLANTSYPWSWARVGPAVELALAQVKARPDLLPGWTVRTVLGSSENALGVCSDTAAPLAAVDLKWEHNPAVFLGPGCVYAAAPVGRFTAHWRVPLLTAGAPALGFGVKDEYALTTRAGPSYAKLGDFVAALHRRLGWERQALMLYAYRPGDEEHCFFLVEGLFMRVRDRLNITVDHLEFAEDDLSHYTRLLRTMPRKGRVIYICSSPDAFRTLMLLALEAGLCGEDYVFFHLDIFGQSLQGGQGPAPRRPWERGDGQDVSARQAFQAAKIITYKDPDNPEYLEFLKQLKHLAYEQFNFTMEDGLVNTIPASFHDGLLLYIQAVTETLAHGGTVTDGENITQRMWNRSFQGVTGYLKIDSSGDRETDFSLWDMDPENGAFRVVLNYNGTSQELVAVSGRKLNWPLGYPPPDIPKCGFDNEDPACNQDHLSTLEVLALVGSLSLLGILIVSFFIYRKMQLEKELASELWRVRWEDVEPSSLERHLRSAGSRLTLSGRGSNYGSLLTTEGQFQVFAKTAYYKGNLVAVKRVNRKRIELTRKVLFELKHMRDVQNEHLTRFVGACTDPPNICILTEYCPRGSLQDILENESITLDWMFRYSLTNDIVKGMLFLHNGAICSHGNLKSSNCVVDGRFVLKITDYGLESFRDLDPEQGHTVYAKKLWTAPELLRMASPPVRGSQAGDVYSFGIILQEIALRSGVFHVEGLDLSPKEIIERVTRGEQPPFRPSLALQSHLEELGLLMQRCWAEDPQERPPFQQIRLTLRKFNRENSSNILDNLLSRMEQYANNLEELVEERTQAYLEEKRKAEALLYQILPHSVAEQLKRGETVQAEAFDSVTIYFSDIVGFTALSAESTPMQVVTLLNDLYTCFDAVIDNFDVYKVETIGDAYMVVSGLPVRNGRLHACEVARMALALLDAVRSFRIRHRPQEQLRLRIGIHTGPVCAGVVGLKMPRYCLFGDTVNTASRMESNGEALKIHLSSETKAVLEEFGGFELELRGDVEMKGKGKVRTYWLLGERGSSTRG
ADAM10 inh – human ADAM10 inhibitors, primary screen, biochemical, QFRET, HTS; AID 720582, 2013; recombinant ADAM10, EDANS/DABCYL FRET peptide cleavage, 3 h; 0.62% of 370,000 active; inhibition, % at 7 µM; Disintegrin and metalloproteinase domain-containing protein 10 (Homo sapiens), O14672;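 active = inhibition above a per-campaign cutoff equal to the mean of compounds falling between control-based bounds plus 3 SD, cut at about 20% in these data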;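 also: 0% = DMSO wells while the 100% control is not disclosed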
NPR2 activator – human GC-B receptor activators, primary screen, HEK293 GC-B cells, cGMP TR-FRET, EC30 CNP | Atrial natriuretic peptide receptor 2 (Homo sapiens), P20594 | 0% at EC30 CNP, 100% saturating CNP | activation, % at 10 µM | 0.11% of 370,000 active;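 active = activation at 10 µM reaching about 35% in either raw or pattern-adjusted values, limit read from the data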
proKLK7 act – proKLK7 zymogen activators, primary screen, biochemical, fluorescence intensity | Kallikrein-7 (Homo sapiens), P49862 | purified proKLK7, EDANS-DABCYL substrate fluorescence; 100% is mature enzyme control, 0% vehicle | activation, % at 7 µM | 0.9% of 370,000 active;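 active = activation above the mean of all tested compounds plus 3 SD, computed per campaign excluding outliers beyond control limits, cut at about 13% in these data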
proKLK7 act conf – proKLK7 zymogen activators, confirmation, biochemical, fluorescence intensity, triplicate | 68% of 3,200 active | activation, % at 7 µM | shares compounds with proKLK7 act | AID 686949, 2013 | purified proKLK7, EDANS-DABCYL substrate fluorescence; scaled: vehicle 0, mature enzyme 100;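 active = activation, as change over the incubation, above the mean of all tested compounds plus 3 SD, cut at about 13% in these data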
EDANS interfere – EDANS-DABCYL substrate optical interference, artefact control for kallikrein-7 zymogen activator project, biochemical, fluorescence intensity, high throughput. shares compounds with proKLK7 act. activation, % at 7 µM. 80% of 3,200 active. no enzyme, 4 h; solvent 0%, active enzyme control 100%;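 active = activation above the all-compound mean plus 3 SD, ignoring values outside control-based bounds, cut at about 4.8% in these data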;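 also: value is the 4 h activation minus the activation read at time zero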
K7 EDANS ctr – counter-screen for kallikrein-7 activators: EDANS-DABCYL interference, dose response; shares compounds with proKLK7 act; AID 720493; EDANS-DABCYL peptide fluorescence interference, no enzyme; EC50, µM; 20% of 250 active;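 active = compounds that raise the fluorescence signal in this interference counterscreen, with EC50 at or below 10 µM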;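 also: intact quenched peptide substrate alone read at 355 nm excitation and 520 nm emission; signal is fluorescence gain from T0 to T4 after four hours at room temperature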
* marks the source's active call; other numbers are inactive results; i = inactive; . = no result given. Only some compounds are listed: those with a hit (about 2.2% of all), similar ones and a draw of the others.

SMILES | ADAM17 inh | NPR1 activator | ADAM10 inh | NPR2 activator | proKLK7 act | proKLK7 act conf | EDANS interfere | others
O=C(Nc1ncccn1)c1ccc([N+](=O)[O-])o1 | -166 | -2 | i | -11 | 817* | 834* | 835*
COC(=O)[C@]12C[C@H](CC(=O)N3CCC(c4ccccc4)CC3)C(=O)N(Cc3ccco3)C1=C[C@H](COCc1ccccc1)O[C@@H]2C | 3 | -5 | 4 | 6 | 0 | . | .
CCC(NC(=O)OCc1ccccc1)C(=O)Oc1ccc2ccc(=O)oc2c1 (configuration not stated) | i | 10 | i | -3 | 75* | 434* | 455*
CCOC(=O)C1Cc2c([nH]c3ccccc23)C(C)N1 (configuration not stated) | -6 | 1 | -9 | 0 | 1 | . | .
Cc1cccc(OCc2nnc(SCC(=O)Nc3cccc(C(=O)N4CCOCC4)c3)n2C)c1 | -7 | -3 | 3 | 4 | 0 | . | .
COc1ccccc1/C=C/C(=O)Nc1cccnc1Cl | -23 | -1 | -49 | -1 | 1 | . | .
Cc1nc2nc(-c3ccc(F)cc3)cn2nc1C | i | 6 | i | -2 | 67* | 69* | 59*
Cc1cccc(COCC(Cc2ccccc2)N2CCN(C(=O)c3cccc(C)c3)CCC2=O)c1 (configuration not stated) | 1 | 0 | -2 | -4 | 1 | . | .
C=CCN1[C@H](C)COc2cccc(N3CCCC3)c2S1(=O)=O | 0 | -2 | -7 | -1 | 1 | . | .
C[C@@H](O)[C@H]1O[C@]2(C)CCC[C@H]1O2 | -5 | -2 | 5 | 2 | -1 | . | .
COc1ccc(-n2nc(C(=O)NCC(=O)Nc3cc(OC)c(OC)c(OC)c3)c3ccccc3c2=O)cc1OC | -2 | -2 | 1 | -6 | 42* | 66* | 66*
C=CCN1[C@@H](Cc2ccccc2)COc2cccc(N3CCCC3)c2S1(=O)=O | -10 | -3 | -10 | -9 | 0 | . | .
CC(CCN1CCC(C(O)(c2ccccc2)c2ccccc2)CC1)Oc1cccc(C(F)(F)F)c1 (configuration not stated) | 6 | -16 | 9 | -5 | 1 | . | .
COc1ccc(C(=O)Oc2ccc3ccc(=O)oc3c2)cc1 | -48 | 6 | -111 | -6 | 19* | 122* | 128*
COC(=O)C[C@H]1CC[C@H]2[C@H](COc3ccc(NS(=O)(=O)c4cccc(OC)c4)cc3C(=O)N2C)O1 | -1 | 0 | -1 | -1 | 0 | . | .
COc1cccc(CNC(=O)Cn2c(-c3ccccc3)cc(C(C)=O)c2C)c1 | -3 | -9 | -8 | -13 | 0 | . | .
CCOC(=O)C1CCN(S(=O)(=O)c2cccc(-c3cn4cccnc4n3)c2)CC1 | i | 0 | i | 1 | 27* | 26* | -15 | K7 EDANS ctr=>69
Cc1cc(C)c2c(n1)nn1c(NCCCN(C)C)cc(C)nc21 | i | 2 | i | -3 | 72* | 46* | 48*
O=C(COCc1ccccc1)N1CC[C@H]2[C@H](CCCN2Cc2ccc(F)cc2)C1 | -6 | 4 | -7 | 2 | 0 | . | .
COc1ccc(CNS(=O)(=O)c2cc3c(cc2Br)CC(C)N3C(C)=O)cc1 (configuration not stated) | 2 | -3 | -2 | -3 | 0 | . | .
C=CCn1c(NCc2cc(C)ccc2O)nc2ccccc21 | 0 | -16 | -1 | -11 | 0 | . | .
Cc1c[nH]c2cccc(-c3ccc4c(c3)OCO4)c12 | -6 | -1 | -27 | -1 | 1 | . | .
O=C(NCc1ccc(F)c(F)c1)C1CCCN(c2nc3ccccc3o2)C1 (configuration not stated) | -1 | -4 | -5 | 11 | 0 | . | .
Cc1ccc(S(=O)(=O)N2CCN(C(=O)CSc3ccc(Cl)cc3)CC2)cc1 | 1 | -15 | 11 | -4 | 0 | . | .
CCC[n+]1c2ccccc2cc2ccccc21 | -267 | 5 | i | 1 | 77* | 73* | 81*
SMILES | ADAM17 inh | NPR1 activator | ADAM10 inh | NPR2 activator | proKLK7 act | proKLK7 act conf | EDANS interfere | others
COc1cc2c(cc1OC)-c1cc(OCCN3CCOCC3)nc(=O)n1CC2 | i | 2 | i | 5 | 77* | 69* | 64*
CCCn1nc(C(=O)Oc2ccc3c(C)cc(=O)oc3c2)c2ccccc2c1=O | i | -35 | i | -13 | 54* | 68* | 72*
CCN(CC)C(=O)CN1C(=O)C2CCCCN2C(=O)c2ccccc21 (configuration not stated) | 1 | -1 | -21 | -3 | 1 | . | .
CCOc1ccc(-c2cc(C(=O)NCCCN3CCCC3)c3ccccc3n2)cc1 | -136 | 5 | -375 | -2 | 24* | -1 | -5
COc1c2occc2cc2ccc(=O)oc12 | -1 | 6 | -13 | 5 | 1 | . | .
CCCCCN1CCCCC(NC(=O)c2cccc(C(F)(F)F)c2)C1=O (configuration not stated) | -2 | 1 | -3 | -4 | 0 | . | .
CC(C)(C)C(=O)Nc1ccc(/C=C/C(=O)c2ccco2)cc1 | -70 | 4 | -176 | 6 | 78* | 53* | 48*
Cc1c(O)cnc2nn(-c3ccccc3)c(=N)n12 | i | 1 | i | 3 | 40* | 17* | 17*
CCCC[C@H](CCCc1ccc(F)cc1)CCC(=O)N(c1ccccc1)c1ccccc1 | -1 | 1 | 9 | 4 | 0 | . | .
CS(=O)(=O)Nc1ccccc1-c1cccc2nccn12 | -86 | 1 | -326 | -4 | 2 | . | .
CCC1Cc2c(nc(N)c3c(N)nc(N4CCOCC4)c(C#N)c23)O1 (configuration not stated) | -127 | 15 | -379 | 3 | 19* | -16 | -24
CC(C)CN(CC(C)C)C(=O)c1cc2c(=O)n3ccccc3nc2s1 | -325 | 8 | i | 3 | 22* | -78 | -69
CN(C)Cc1ccccc1-c1cccc2nccn12 | -86 | 1 | -331 | 1 | 19* | 2 | 3
CS(=O)(=O)Nc1ccc(-c2cncc3nccn23)cc1 | -143 | 4 | i | 0 | 16* | 3 | 4.5*
